# Measurements published in PubChem BioAssay (NCI).
# About 83,000 compounds went through this panel and 20% of them were active in at least one assay; those are over-represented in the sample as a whole.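 Activity criterion: percent growth below 10, measured after cells in 96-well plates were exposed to a single compound concentration for 48 hours.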 Unmarked numbers belong to inactive results. Calls of active or inactive are those of the source.
# Tests used:
# Experiment in all cases: NCI-60 one-dose screen, 48 h (100 = growth as untreated, 0 = no growth, -100 = all killed)
# Conditions in all cases: 10 µM unless noted
# RPMI-8226 leukemia = tested on: RPMI-8226 leukemia
# OVCAR-8 ovarian = tested on: OVCAR-8 ovarian
# OVCAR-5 ovarian = tested on: OVCAR-5 ovarian
# OVCAR-4 ovarian = tested on: OVCAR-4 ovarian
# SK-OV-3 ovarian = tested on: SK-OV-3 ovarian
# IGROV1 ovarian = tested on: IGROV1 ovarian
# OVCAR-3 ovarian = tested on: OVCAR-3 ovarian
# HS 578T breast = tested on: HS 578T breast
# NCI/ADR-RES ovarian = tested on: NCI/ADR-RES ovarian
# T-47D breast = tested on: T-47D breast
# BT-549 breast = tested on: BT-549 breast
# MDA-MB-435 melanoma = tested on: MDA-MB-435 melanoma
# SW-620 colon = tested on: SW-620 colon
# MCF7 breast = tested on: MCF7 breast
# HCT-116 colon = tested on: HCT-116 colon
# HCC-2998 colon = tested on: HCC-2998 colon
# KM12 colon = tested on: KM12 colon
SMILES,growth (RPMI-8226 leukemia),growth (OVCAR-8 ovarian),growth (OVCAR-5 ovarian),growth (OVCAR-4 ovarian),growth (SK-OV-3 ovarian) [%],growth (IGROV1 ovarian),growth (OVCAR-3 ovarian),growth (HS 578T breast),growth (NCI/ADR-RES ovarian),growth (T-47D breast),growth (BT-549 breast),growth (MDA-MB-435 melanoma),growth (SW-620 colon),growth (MCF7 breast),growth (HCT-116 colon),growth (HCC-2998 colon),growth (KM12 colon)
ClCc1cccc2c(CCl)cccc12,31%,63.8%,114%,94.4%,83,54.9%,62.7%,98.8%,69.2%,4.84% (active),-74% (active),84.3%,70.8%,24.4%,-86.3% (active),55.8%,13.7%
O=C(O)C1CCCN1C(=O)OCc1ccccc1 (configuration not stated),112%,94.8%,105%,122%,102,104%,120%,100%,105%,102%,85.8%,102%,111%,90%,107%,–,113%
C=CCOc1ccc(Cl)cc1Cl,113%,119%,93.1%,106%,118,116%,111%,113%,109%,103%,101%,102%,107%,–,104%,114%,109%
O=S(=O)(O)c1cccc2cccnc12,107%,112%,106%,118%,114,101%,95.3%,95.2%,106%,106%,121%,105%,94.6%,106%,100%,103%,105%
CCCCCCCCCCC(=O)CCCCCCCCCC,98.8%,109%,103%,103%,92.1,–,118%,114%,100%,92.3%,95.3%,106%,104%,101%,94.9%,94.4%,–
CC(=O)N(C(C)=O)c1ccc(C)cc1,115%,101%,94.2%,101%,109,109%,112%,110%,96.6%,102%,101%,111%,–,87.6%,117%,98.2%,103%
CCOc1ccc2c(c1)c(C)cc(C)[n+]2CC,52.1%,62.4%,98.5%,58.8%,83.4,82.3%,76.2%,104%,113%,69.5%,33.8%,–,84%,72.3%,54.5%,82.9%,17.6%
O=C(O)Cc1ccccn1,102%,102%,101%,117%,104,105%,114%,109%,111%,110%,101%,104%,105%,100%,104%,111%,104%
Oc1ccc2ccccc2c1CN1CCOCC1,97.5%,105%,113%,108%,104,106%,120%,112%,113%,104%,103%,112%,113%,106%,103%,105%,114%
C=C1CC2(OC1=O)C(=O)N(C)c1ccc(I)cc12 (configuration not stated),-60% (active),-8.98% (active),-10.3% (active),-87.6% (active),67.6,-66.9% (active),-96.9% (active),-5.25% (active),-66% (active),-82.6% (active),–,-64.8% (active),-76.3% (active),-66.8% (active),-92.6% (active),-89.3% (active),2.99% (active)
O=c1cc(Cl)nc2ccccn12,114%,110%,101%,120%,110,96.5%,100%,104%,104%,103%,107%,108%,105%,91.4%,99.6%,102%,96.6%
CCOC(=O)c1cc(Cl)c(O)c(Cl)c1,101%,100%,108%,120%,109,96.8%,115%,109%,111%,118%,105%,126%,109%,98.1%,102%,112%,108%
Cc1ccccc1CC(N)C(=O)O (configuration not stated),109%,104%,116%,103%,104,109%,104%,114%,114%,103%,–,108%,121%,104%,106%,117%,–
CCOC(=O)c1ccc(NC(=O)Nc2nccs2)cc1,6.43% (active),8.24% (active),25.9%,16.7%,10.8,-16.2% (active),-48.8% (active),48.4%,-6.67% (active),57.3%,–,5.34% (active),16.5%,0.495% (active),1.86% (active),-27.7% (active),-33.3% (active)
O=C(NC(=S)N1CC=CCC1)c1ccccc1,104%,100%,97.4%,116%,107,122%,115%,92.7%,108%,110%,93.6%,109%,–,101%,102%,–,–
CN=S(=O)(OCCCCCOS(=O)(=NC)c1ccc(C)cc1)c1ccc(C)cc1 (configuration not stated),75.2%,95%,106%,82.8%,100,13.6%,104%,90.1%,89.7%,88.5%,–,91.9%,84.9%,87.6%,75.2%,91.5%,98.2%
CCOC(=O)C1(N)CCCCC1,110%,107%,94.6%,121%,100,85.4%,112%,88.6%,98.7%,93.4%,113%,99.2%,103%,–,96%,101%,107%
CCOC(=O)/C(C#N)=C\c1c[nH]c2ccccc12,55.7%,85%,111%,86.8%,96.2,–,103%,116%,88.5%,86.5%,129%,113%,115%,77%,100%,108%,109%
CCNCC(C)(C)O,107%,106%,100%,98.7%,110,112%,117%,113%,102%,104%,105%,106%,106%,97.1%,101%,109%,113%
